Screening data: PubChem BioAssay, Broad Institute
This is one part of a sample in which hits are shown more often than they occur.
Tgondii IFNg: inhibitors of Toxoplasma gondii growth with IFN-gamma | Toxoplasma gondii growth in IFN-gamma-treated host cells; hits give low values | activity change, negative = inhibition, % (concentration not given with the values) | actives 3.8% (n = 69,000) | AID 1259416; in the data active = activity change below about -70%, passing the limit was not always enough;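 also: host cells are HeLa cells infected with Toxoplasma gondii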
* = called active by the depositor; i = inactive; ! = not confirmed by another sample.

SMILES	Tgondii IFNg
COc1ccc(NC(=O)c2c(O)c3cccnc3n(Cc3ccccc3)c2=O)cc1	0
O=C(NCc1ccco1)c1cc2cccnc2n(Cc2ccccc2)c1=O	-45
C[C@]12CC[C@H](OC3OC(O)C(O)C(O)C3O)C=C1CCC1C2CC[C@]2(C)[C@@H](c3ccc(=O)oc3)CC[C@]12O (some centres not stated)	-80*
CCc1cc2c(cc1-c1csc(-c3snnc3C)n1)C(C)(C)CCC2(C)C	-15
COc1ccc(Cl)cc1NC(=O)c1cc2cccnc2n(Cc2ccc(F)cc2)c1=O	42
Cc1ccc(NC(=O)c2c(O)c3cccnc3n(Cc3ccccc3)c2=O)c(C)c1	45
COCCn1c(C(=O)O)cc2cc(Cl)ccc21	221
CC12CCC3C4CCCC=C4CCC3C1CCC2O (configuration not stated)	-59
Cc1ccccc1CNC(=O)c1c(O)c2cccnc2n(Cc2ccccc2)c1=O	-119*
CC(C)(C)C(=O)Nc1ccc(Cl)cc1C(=O)c1ccccc1	-8
c1ccc(CN2CCC3OCCCC3(COCC3CC3)C2)nc1 (configuration not stated)	-8
Cc1ccccc1NC(=O)c1c(O)c2cccnc2n(Cc2ccccc2)c1=O	84
CCCN1CCC[C@@H]2Cc3nc(N)ncc3C[C@H]21	13
CN1CC(=O)N(c2cccnc2)CC12CCNC2 (configuration not stated)	-19
COc1cc(N2CC[C@@H]3[C@H]2CCN3Cc2cccnc2)ncn1	-5
COc1ccccc1[C@@H]1CN(C(=O)Cn2nccc2C)[C@@H]2C3CCN(CC3)[C@@H]21	-5
O=C(NCc1ccc2c(c1)OCO2)c1c(O)c2cccnc2n(Cc2ccccc2)c1=O	-77*
CN1CCc2cc(O)cc3c2[C@H]1Cc1ccc(O)c(O)c1-3	-6
COC(=O)c1ccc(NC(=O)c2cc3cccnc3n(Cc3ccccc3)c2=O)cc1	99
CCCSc1ncc(CN2CCN3CCN(C)CC3C2)cn1 (configuration not stated)	36
C=CCN1CC[C@@H]2[C@@H]1CCN2c1ncc(F)cn1	3
Cc1cccc(NC(=O)c2cc3cccnc3n(Cc3ccc(Cl)cc3)c2=O)c1	13
O=C(Nc1ccc(Cl)cc1)c1c(O)c2cccnc2n(Cc2ccccc2)c1=O	44
COCc1cncc2c1CCN(S(=O)(=O)C1CC1)C2	16
COc1c(C)cc(C(=O)C2CCCNC2)cc1C (configuration not stated)	5
SMILES	Tgondii IFNg
CN1CCC2(CC1)CN(C(=O)Cc1nnc(N)s1)CCCN2C	3
Cc1ccc(NC(=O)c2cc3cccnc3n(Cc3ccc(Cl)cc3)c2=O)cc1F	64
CC(C)N1CCO[C@H]2CN(C(=O)c3ccccn3)C[C@@H]21	52
O=C(Nc1cccc(Cl)c1)c1c(O)c2cccnc2n(Cc2ccccc2)c1=O	146
Cc1noc(C)c1CN1CCC2(CC(=O)N(c3ccccc3)C2)C1 (configuration not stated)	5
COc1ccc(-c2ccccc2N2CCNCC2)c(OC)c1OC	3
O=C(NCc1cccs1)c1c(O)c2cccnc2n(Cc2ccccc2)c1=O	-111*
C#CC1(O)CCC2C3CCC4=CC(=O)CCC4(C)C3CCC21C (configuration not stated)	-43
C[C@@H]1CN2CCCC2CN1Cc1cnc(N2CCOCC2)nc1 (some centres not stated)	60
Cn1cc(CN2CC[C@H]3C[C@H](c4ccncn4)O[C@H]3C2)cn1	-1
O=C(NCc1ccccc1Cl)c1c(O)c2cccnc2n(Cc2ccccc2)c1=O	-108*
c1ccc(CN2C[C@@H]3CN(CC4CC4)C[C@H]3C2)nc1	67
Cc1nnc([C@@H]2CCO[C@H]3CCN(Cc4ccccn4)C[C@H]32)o1	2
CCOP(=S)(OCC)Oc1nc(Cl)c(Cl)cc1Cl	-76*!
C1CCN(CC2COC3(CNCCOC3)C2)C1 (configuration not stated)	84
COCCCN1CCCCC12CC(=O)N(c1cncnc1)C2 (configuration not stated)	64
COCCN1CCN(c2ncccn2)Cc2ccc(C)nc21	-5
O=C(Nc1cccnc1)c1cc2cccnc2n(Cc2ccccc2F)c1=O	84
O=C(NCc1ccc(F)cc1F)c1c(O)c2cccnc2n(Cc2ccccc2)c1=O	-104*
C[C@H]1OC(O[C@H]2[C@@H](O)CC(O[C@H]3[C@@H](O)C[C@H](O[C@H]4CC[C@]5(C)C6CC[C@]7(C)[C@@H](C8=CC(=O)OC8)[C@@H](O)C[C@]7(O)[C@@H]6CC[C@@H]5C4)O[C@@H]3C)O[C@@H]2C)C[C@H](O)C1O (some centres not stated)	-73*
COCc1cncc2c1CCN(C1CCOC1)C2 (configuration not stated)	-109*
CN(C)C(=O)CN1CCO[C@H]2CN(c3ncc(F)cn3)C[C@@H]21	2
C[C@H]1CCCC(=O)CCC/C=C/c2cc(O)cc(O)c2C(=O)O1	-4
Cn1cc(CN2CCCC3(CCN(c4cccnc4)C3=O)C2)cn1 (configuration not stated)	-4
CN(C)C(=O)CN1CC[C@H]2[C@@H]1CCN2c1ncc(F)cn1	-1
SMILES	Tgondii IFNg
CC(CCc1ccccc1)NC(=O)c1cc2cccnc2n(Cc2ccc(Cl)cc2)c1=O (configuration not stated)	42
C=CCN1CC[C@@H]2[C@@H]1CCN2Cc1c(C)noc1C	-10
CC(NC(=O)c1c(O)c2cccnc2n(Cc2ccccc2)c1=O)c1ccc(F)cc1 (configuration not stated)	-113*
Cc1ccc(F)c(NC(=O)c2c(O)c3cccnc3n(Cc3ccccc3)c2=O)c1	71
c1ccc(CN2CC[C@@H]3[C@@H]2CCN3c2ncccn2)nc1	33
Cc1ccc(CNC(=O)c2cc3cccnc3n(Cc3ccccc3)c2=O)cc1	53
CC(C)N(C)[C@H]1CN(C(=O)Cc2ccccn2)C[C@H]2CCCO[C@H]21	36
Cc1cccc(C)c1NC(=O)c1cc2cccnc2n(Cc2ccccc2F)c1=O	13
C=CCN1C[C@H]2CN(c3ccc(C)nn3)CCC[C@]2(C(=O)O)C1	-9
O=C1/C(=C/c2ccccc2)C[C@@]2(O)C3Cc4ccc(O)c5c4[C@@]2(CCN3CC2CC2)[C@H]1O5	-76*!
COc1ccc2c(c1)C1(CCN(C(=O)c3nn(C)c4ccccc34)CC1)CC2CC(=O)O (configuration not stated)	-74*
Cc1cc2c(s1)NC(=O)CN=C2c1ccc(Cl)cc1	6
COc1ccc(C[C@H]2NC[C@H](O)[C@H]2OC(C)=O)cc1	-75*
C=CCOC1C2CCC1N(Cc1ccccn1)CCO2 (configuration not stated)	-92*
CC(C)CN1C[C@H]2CN(Cc3ccncc3)C(=O)[C@@H]2C1	5
Cc1noc(C)c1CN1CCC2OCCCC2(COC(C)C)C1 (configuration not stated)	4
CCn1c(CC2CCN(C(=O)C3C(C)(C)C3(C)C)CC2)n[nH]c1=O	3
